Measurements reported in PubChem BioAssay (NCI).
Compounds without any hit were thinned out: in the full panel of roughly 83,000, 20% have a hit.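 Treatment: one concentration, 48 hours, 96-well format. Scoring: percent growth, with anything below 10 considered active.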 Values without a mark were called inactive. Active and inactive are the calls of the source.

Tested on: HL-60(TB) leukemia
Experiment: NCI-60 one-dose screen, 48 h (100 = growth as untreated, 0 = no growth, -100 = all killed)
Conditions: 10 µM unless noted

Structure (SMILES) | growth
O=C(Nc1ccccc1O)c1ccccc1Nc1ccnc(C(F)(F)F)c1 | 68.3%
Cc1ccc(/C=C2/C(=O)Nc3cc(Cl)c(-c4csc(N)n4)cc32)cc1 | 22.2%
COc1ccc2nc(-c3ccc(Cl)cc3)cc(C(=O)N3N=C(c4ccc(N)cc4)CC3c3ccccc3)c2c1 (stereo not drawn) | -1.6% (active)
COc1ccc(NC(=O)c2ccccc2-c2ccccc2)c(C(N)=O)c1 | -17.9% (active)
COc1ccc2oc(=O)cc(C3c4ccc([nH]4)C(c4cc(=O)oc5ccc(OC)cc45)c4ccc([nH]4)C(c4cc(=O)oc5ccc(OC)cc45)c4ccc([nH]4)C(c4cc(=O)oc5ccc(OC)cc45)c4ccc3[nH]4)c2c1 (stereo not drawn) | -14.5% (active)
Cc1ccc(O)c(C(=O)c2ccccc2Cl)c1 | 112%
CC/C(Cc1ccccc1)=C(\c1ccc(OCCN2CCCCCC2)cc1)c1ccc(OC(=O)NCc2ccccc2)cc1 | 37%
CC/C=C\C[C@H](O)C/C=C1/C(=O)C=C[C@@H]1C/C=C\CCCC(=O)OC | -12.3% (active)
Cc1ccc2c(n1)C(=O)C(Oc1ccc(Br)cc1)=CC2=O | 41.1%
CCOC(=O)c1ccc2c(c1)[n+](=O)c(C(=O)C1CCCS1)c(C(F)(F)F)n2[O-] (stereo not drawn) | -69% (active)
Cc1ccc(Nc2cc(=S)nc(N)[nH]2)cc1C | 92.6%
O=C(Cc1ccccc1Nc1c(Cl)cccc1Cl)NN1C(=O)/C(=C/c2ccc(Br)cc2)SC1=S | 101%
COc1ccc(Sc2[nH]c(C(C)=O)c3ccccc23)cc1 | 23.3%
Cc1ccc(-c2nc(SCC(=O)c3ccc(C#N)cc3)[nH]c(=O)c2C#N)cc1 | 94.2%
C[PH+](c1nc2ccccc2nc1[PH+](C)C(C)(C)C)C(C)(C)C.C[PH+](c1nc2ccccc2nc1[PH+](C)C(C)(C)C)C(C)(C)C.[Au+].[Cl-] (stereo not drawn) | 12%
COc1cc(Cl)cc(-c2nn(-c3cccc(NC(=O)c4ccc(Cl)c(Cl)c4)c3)cc2-c2ccncc2)c1 | 94.1%
Cn1c(=O)[nH]c2ccccc2c1=O | 111%
CC(C)(C)c1cc(C[P+](c2ccc(Cl)cc2)(c2ccc(Cl)cc2)c2ccc(Cl)cc2)cc(C(C)(C)C)c1O | 3.1% (active)
COc1cc(C2CC(C3C(=O)N(C)C(=O)N(C)C3=O)=NN2C=O)cc(OC)c1OC (stereo not drawn) | 104%

Structure (SMILES) | growth
Cc1cc(C)nc(SC2=C(Nc3ccc(C)c(Cl)c3)C(=O)N(Cc3ccccc3)C2=O)n1 | 26.1% [30 µM]
CC(C)=CCc1cc(O)cc2c1OC(C=C(C)C)C1=C2C(=O)C2=C(C1=O)S(=O)(=O)CCN2 (stereo not drawn) | -31.5% (active)
Cc1ccc(/C=C/C(=O)c2ccc(-n3cc(CN4CCN(c5cc6c(cc5F)c(=O)c(C(=O)O)cn6C5CC5)CC4)nn3)cc2)cc1 | 98.8%
CCCCCCCCCCCCCC1=NCC[N+]1(CCO)Cc1ccccc1 (stereo not drawn) | -63.8% (active)
C=C1C(=O)O[C@H]2[C@H]1CC/C(COC(=O)NCc1ccc(OC)c(OC)c1)=C\CC[C@@]1(C)O[C@@H]21 | 35.8%
Oc1ccc([S+](c2ccc(O)cc2)c2ccc(O)cc2)cc1 | 110%
Cc1cn(-c2cc(NC(=O)c3ccc(C)c(Nc4nccc(-c5cccnc5)n4)c3)cc(C(F)(F)F)c2)cn1 | 53.3%
O=C(Nc1ncc(Cc2ccccc2)s1)c1cc(-c2ccccc2)nc2ccccc12 | 99.2%
O=c1cc(C2NNC(=S)N2)c2ccc3ccccc3c2o1 (stereo not drawn) | 102%
O=C(Nc1ccc(Cl)cc1)c1cc(-c2ccc(Cl)cc2)c2sc(=O)[nH]c2n1 | -53.7% (active)
O=C(CSc1nnc(-c2ccc(NC(=O)c3cccnc3)cc2)o1)Nc1cccc(Br)c1 | 96.1%
Cc1c(C)n(CC(O)CNC2CCCCC2C)c2ccccc12 (stereo not drawn) | -13.8% (active)
Nc1nc(-c2cc3c(cc2Cl)NC(=O)/C3=C/c2ccc(Cl)cc2)cs1 | -11.7% (active)
COc1ccc(-c2cc(-c3cn(-c4cccc(Cl)c4)nc3-c3ccc(OC)cc3)on2)cc1 | 93.6%
CCc1oc2ccccc2c1C(=O)c1cc(Br)c(O)c(Br)c1 | 53%
O=C(Nc1ccc2[nH]ncc2c1)c1csc(Nc2ccccc2)n1 | 9.35% (active)
NC(=S)N/N=C(/c1ccccc1)c1ccccc1N | 73.3%
O=C1NC(Cc2c[nH]c3ccccc23)C(=O)N1Cc1ccc(Cl)cc1 (stereo not drawn) | 74%
O=C1CCC23OC(c4ccccc4N12)C(O)C(O)C3O (stereo not drawn) | 97%
